Data reported in PubChem BioAssay (NCI).
About 79,000 compounds went through this panel and 15% of them were active in at least one assay; those are over-represented in the sample as a whole. Activity calls are given as the source filed them. No stated cut-off is given here; in the data, active means growth inhibition above about 70%; inactive means the rest.

Legend:
[1] = NCI Yeast Anticancer Drug Screen. Data for the wt1 strain (AID 149);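 further: 0% = growth of vehicle-treated wt1 cultures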; conditions: S. cerevisiae wt1 strain (SPY 50644) growth inhibition, active compounds read high
In short: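 Using yeast strain wt1, compound-induced growth inhibition was determined against vehicle-treated cultures.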

[2] = NCI Yeast Anticancer Drug Screen. Data for the rad50EPP+ strain (AID 151);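 further: 0% = growth of vehicle-treated control cultures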; conditions: S. cerevisiae rad50 mutant strain, active compounds read high
In short: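 Genetically defined yeast (rad50EPP+, DNA damage repair alteration) is grown with compound, and inhibition of growth is expressed relative to vehicle-treated controls.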

[3] = NCI Yeast Anticancer Drug Screen. Data for the mgt1 strain (AID 153); conditions: S. cerevisiae mgt1 mutant growth inhibition, active compounds read high
In short: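 In the mgt1 strain, test compounds were added and growth inhibition was determined relative to vehicle-treated controls.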

[4] = NCI Yeast Anticancer Drug Screen. Data for the rad50 strain (AID 155);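 further: 0% = growth of vehicle-only cultures of the same strain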; conditions: S. cerevisiae rad50 strain growth inhibition, active compounds read high
In short: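 Relative growth inhibition (compound vs vehicle) was measured in yeast with a defined repair-gene alteration.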

[5] = NCI Yeast Anticancer Drug Screen. Data for the mec2-1 strain (AID 157); conditions: S. cerevisiae mec2-1 strain, active compounds read high
In short: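 Each compound was tested on mec2-1 yeast, a strain altered in DNA damage repair or cell cycle control. Growth inhibition is reported relative to vehicle.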

[6] = NCI Yeast Anticancer Drug Screen. Data for the rad14 strain (AID 159);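 further: 0% = growth of vehicle-treated control cultures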; conditions: S. cerevisiae rad14 strain growth inhibition, active compounds read high
In short: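 Screen for anticancer potential: a yeast strain altered in DNA damage repair is grown with compound, and reduced growth is quantified against vehicle controls.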

[7] = NCI Yeast Anticancer Drug Screen. Data for the sgs1 mgt1 strain (AID 161);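 further: 0% = growth of cultures given vehicle only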; conditions: S. cerevisiae sgs1 mgt1 strain, active compounds read high
In short: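 Genetically altered yeast, compound exposure, growth inhibition relative to vehicle.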

[8] = NCI Yeast Anticancer Drug Screen. Data for the CLN2oe strain (AID 163);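 further: 0% = growth of vehicle-only control cultures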; conditions: S. cerevisiae CLN2oe strain, active compounds read high
In short: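 First, the altered yeast strain was treated with each compound; second, its growth was measured; finally, inhibition was derived by comparison with vehicle controls.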

[9] = NCI Yeast Anticancer Drug Screen. Data for the cln2 rad14 strain (AID 165);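 further: 0% = growth equal to vehicle treated cultures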; conditions: S. cerevisiae cln2 rad14 strain, active compounds read high
In short: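 Test compounds were added to cln2 rad14 yeast cultures; inhibition of growth was then determined by comparison with vehicle treatment.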

[10] = NCI Yeast Anticancer Drug Screen. Data for the bub3 strain (AID 167); conditions: S. cerevisiae bub3 mutant strain, active compounds read high
In short: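 Screening used yeast with an engineered genetic alteration affecting cell cycle control. Compound-exposed cultures were compared with vehicle cultures, and reduced growth was taken as inhibition.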

[11] = NCI Yeast Anticancer Drug Screen. Data for the wt2 strain (AID 169);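 further: 0% = growth of vehicle-treated yeast cultures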; conditions: S. cerevisiae wt2 strain growth inhibition, active compounds read high
In short: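 The panel's yeast strains carry defined changes in DNA repair or cell cycle genes. Each strain is grown with compound, and growth loss is scored relative to vehicle.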

[12] = NCI Yeast Anticancer Drug Screen. Data for the mlh1 strain (AID 171);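 further: 0% = growth of vehicle-treated control cultures of the same strain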; conditions: S. cerevisiae mlh1 strain growth inhibition, active compounds read high
In short: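 Inhibition values reflect reduced yeast growth in the presence of compound, referenced to vehicle controls, using a strain chosen for its alteration in DNA repair or cell cycle control.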

[13] = NCI Yeast Anticancer Drug Screen. Data for the sgs1 strain (AID 173);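 further: 0% = growth of vehicle-only control cultures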; conditions: S. cerevisiae sgs1 mutant, active compounds read high
In short: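 Vehicle-treated cultures served as reference for growth inhibition of a yeast strain altered in DNA damage repair or cell cycle control after compound exposure.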

[14] = NCI Yeast Anticancer Drug Screen. Data for the mlh1 rad18 strain (AID 175); conditions: S. cerevisiae mlh1 rad18 strain growth inhibition, active compounds read high
In short: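 Inhibition values reflect reduced growth of mutant yeast versus vehicle-treated controls following compound exposure; the mutations affect DNA damage repair.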

[15] = NCI Yeast Anticancer Drug Screen. Data for the rad18 strain (AID 177); conditions: S. cerevisiae rad18 mutant growth inhibition, active compounds read high
In short: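 Steps: expose repair-mutant yeast to compound; measure growth; express as inhibition relative to vehicle control.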

[16] = at 5.0 µM (retest, dose inferred, filed as 0.5)
[17] = at 50.0 µM (retest, dose inferred, filed as 5.0)

Measured: growth inhibition

Nc1cccc2cc(Cl)cnc12
active: [2]; at 100.0 µM 76% | [4]; [17] 98% | [4]; at 50.0 µM 71% | [4]; at 100.0 µM 87% | [5]; [17] 98% | [5]; at 100.0 µM 78% | [10]; at 100.0 µM 81% | [14]; [17] 100%
inactive: [1]; at 1.2 µM -26% | [1]; at 3.7 µM -26% | [1]; at 11.0 µM -28% | [1]; at 33.0 µM -23% | [1]; at 100.0 µM 63% | [2]; at 1.2 µM -3% | [2]; at 3.7 µM 5% | [2]; at 11.0 µM 11% | [2]; at 33.0 µM 39% | [3]; at 1.2 µM -2% | [3]; at 3.7 µM -2% | [3]; at 11.0 µM 7% | [3]; at 33.0 µM 10% | [3]; at 100.0 µM 64% | [4]; at 1.2 µM 18% | [4]; at 3.7 µM 24% | [4]; [16] 62% | [4]; at 11.0 µM 31% | [4]; at 33.0 µM 47% | [5]; at 1.2 µM 12% | [5]; at 3.7 µM 10% | [5]; [16] 53% | [5]; at 11.0 µM 13% | [5]; at 33.0 µM 7% | [5]; at 50.0 µM 20.9% | [6]; at 1.2 µM -36% | [6]; at 3.7 µM -31% | [6]; at 11.0 µM -36% | [6]; at 33.0 µM -31% | [6]; at 100.0 µM 58% | [7]; [16] 3% | [7]; [17] 10% | [7]; at 50.0 µM 59.7% | [8]; at 1.2 µM 2% | [8]; at 3.7 µM -4% | [8]; at 11.0 µM -23% | [8]; at 33.0 µM -16% | [8]; at 100.0 µM 38% | [9]; [16] 52% | [9]; [17] 41% | [9]; at 50.0 µM 49.3% | [10]; at 1.2 µM 3% | [10]; at 3.7 µM 10% | [10]; [16] 41% | [10]; at 11.0 µM 8% | [10]; at 33.0 µM 13% | [10]; [17] 18% | [10]; at 50.0 µM 38.5% | [11]; at 1.2 µM -34% | [11]; at 3.7 µM -18% | [11]; at 11.0 µM -20% | [11]; at 33.0 µM -15% | [11]; at 100.0 µM 34% | [12]; at 1.2 µM -40% | [12]; at 3.7 µM -41% | [12]; at 11.0 µM -40% | [12]; at 33.0 µM -33% | [12]; at 100.0 µM 49% | [13]; at 1.2 µM -32% | [13]; at 3.7 µM -31% | [13]; at 11.0 µM -14% | [13]; at 33.0 µM 0% | [13]; at 100.0 µM 64% | [14]; [16] 55% | [14]; at 50.0 µM 67.3%

Cn1c(COc2ccc(/C=N/NC(=O)CCC(=O)N/N=C/c3ccc(OCc4c[n+]5ccccc5n4C)cc3)cc2)c[n+]2ccccc12
inactive: [1]; at 1.2 µM 6% | [1]; at 3.7 µM 7% | [1]; at 11.0 µM 11% | [1]; at 33.0 µM 12% | [2]; at 1.2 µM -4% | [2]; at 3.7 µM -7% | [2]; at 11.0 µM -18% | [2]; at 33.0 µM -18% | [2]; at 100.0 µM 45% | [3]; at 1.2 µM 4% | [3]; at 3.7 µM 3% | [3]; at 11.0 µM 4% | [3]; at 33.0 µM 24% | [4]; at 1.2 µM 1% | [4]; at 3.7 µM 2% | [4]; [16] -11% | [4]; at 11.0 µM 1% | [4]; at 33.0 µM 5% | [4]; [17] 55% | [4]; at 50.0 µM 49.1% | [5]; at 1.2 µM -2% | [5]; at 3.7 µM 0% | [5]; [16] -10% | [5]; at 11.0 µM 0% | [5]; at 33.0 µM 10% | [5]; [17] 12% | [5]; at 50.0 µM 32.1% | [6]; at 1.2 µM 0% | [6]; at 3.7 µM -1% | [6]; at 11.0 µM 0% | [6]; at 33.0 µM 7% | [7]; [16] -1% | [7]; [17] 47% | [7]; at 50.0 µM 63.4% | [8]; at 1.2 µM -5% | [8]; at 3.7 µM -3% | [8]; at 11.0 µM -3% | [8]; at 33.0 µM -5% | [9]; [16] -8% | [9]; [17] 28% | [9]; at 50.0 µM 18.8% | [10]; at 1.2 µM -3% | [10]; at 3.7 µM -6% | [10]; [16] -24% | [10]; at 11.0 µM -6% | [10]; at 33.0 µM -1% | [10]; [17] 33% | [10]; at 50.0 µM 18.9% | [11]; at 1.2 µM 4% | [11]; at 3.7 µM 5% | [11]; at 11.0 µM 8% | [11]; at 33.0 µM 12% | [12]; at 1.2 µM 1% | [12]; at 3.7 µM -2% | [12]; at 11.0 µM -1% | [12]; at 33.0 µM 8% | [13]; at 1.2 µM 4% | [13]; at 3.7 µM 4% | [13]; at 11.0 µM 5% | [13]; at 33.0 µM 16% | [14]; [16] -15% | [15]; at 1.2 µM 2% | [15]; at 3.7 µM 3% | [15]; at 11.0 µM 28% | [15]; at 33.0 µM 9%
active: [1]; at 100.0 µM 81% | [3]; at 100.0 µM 98% | [4]; at 100.0 µM 97% | [5]; at 100.0 µM 96% | [6]; at 100.0 µM 97% | [8]; at 100.0 µM 76% | [10]; at 100.0 µM 95% | [11]; at 100.0 µM 99% | [12]; at 100.0 µM 96% | [13]; at 100.0 µM 96% | [14]; [17] 84% | [14]; at 50.0 µM 90.2% | [15]; at 100.0 µM 98%

CN(C)CCNC(=O)c1cccc2nc3c(ccc4ccccc43)nc12
inactive: [1]; at 1.2 µM -3% | [1]; at 3.7 µM -2% | [1]; at 11.0 µM 2% | [1]; at 33.0 µM 17% | [2]; at 1.2 µM -3% | [2]; at 3.7 µM 1% | [2]; at 11.0 µM 15% | [3]; at 1.2 µM -1% | [3]; at 3.7 µM -1% | [3]; at 11.0 µM 1% | [3]; at 33.0 µM 31% | [4]; at 1.2 µM 3% | [4]; at 3.7 µM 26% | [4]; [16] 13% | [4]; at 11.0 µM 67% | [5]; at 1.2 µM -1% | [5]; at 3.7 µM 2% | [5]; [16] 5% | [5]; at 11.0 µM 10% | [5]; at 33.0 µM 25% | [5]; [17] 23%
active: [1]; at 100.0 µM 85% | [2]; at 33.0 µM 75% | [2]; at 100.0 µM 96% | [3]; at 100.0 µM 99% | [4]; at 33.0 µM 91% | [4]; [17] 94% | [4]; at 50.0 µM 90% | [4]; at 100.0 µM 98% | [5]; at 50.0 µM 73.8%
